Experimental data reported in PubChem BioAssay (NCI).
Compounds without any hit were thinned out: in the full panel of roughly 83,000, 20% have a hit.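 Single-concentration screen, 48 h exposure, 96-well plates. Endpoint: percent growth. Below 10 = active.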 Activity calls are given as the source filed them.

These compounds were tested on MDA-MB-468 breast (assay: NCI-60 one-dose screen, 48 h (100 = growth as untreated, 0 = no growth, -100 = all killed)). Details: 10 µM unless noted.

Structure (SMILES)	growth
COc1ccc(C(=O)C(C)C)c2ccccc12	102% (inactive)
C[C@]12CC[C@@H]3c4cc(OC(F)F)c(O)cc4CC[C@H]3[C@@H]1CC[C@@H]2OS(N)(=O)=O	-18.9% (active)
COC(=O)[C@]12CC[C@@H](C)[C@H](C)[C@@H]1C1=CC[C@@H]3[C@@]4(C)CC(=O)[C@H](O)[C@@](C)(CO)[C@@H]4C(=O)C[C@@]3(C)[C@]1(C)CC2	-4.93% (active)
CC1(C)NCCC[C@]2(C)[C@H]3CC[C@@H]4[C@H]5[C@H](C(=O)/C=C/c6ccco6)CC[C@]5(CO)CC[C@@]4(C)[C@]3(C)CC[C@@H]12	87.9% (inactive)
COc1ccc(C(=O)/C=C/c2cn(-c3ccccc3)nc2-c2cccc(Nc3ccnc4cc(Cl)ccc34)c2)cc1	75.7% (inactive)
CC(=O)n1cc([C@H]2CC[C@H](c3cn(C(C)=O)c4ccccc34)c3c2[nH]c2ccccc32)c2ccccc21	92.9% (inactive)
Oc1ccccc1-c1nnco1	88.7% (inactive)
COc1cc(NC(=O)c2cccc(-c3cc(=O)c4c(O)c(OC)c(OC)cc4o3)c2)cc(OC)c1OC	59.9% (inactive)
COC(C(=O)[C@@H](O)[C@@H](C)O)[C@@H]1Cc2cc3cc(O[C@H]4C[C@@H](O[C@H]5C[C@@H](O)[C@H](O)C(C)O5)[C@H](O)C(C)O4)c(C)c(O)c3c(O)c2C(=O)[C@H]1O[C@H]1C[C@@H](O[C@H]2C[C@@H](O[C@H]3C[C@@H](O)[C@H](OC)C(C)O3)[C@@H](O)C(C)O2)[C@H](O)C(C)O1 (some centres undefined)	-60% (active)
CCn1cc(C2=C(c3cn(C)c4ncccc34)C(=O)NC2=O)c2cccnc21	37.2% (inactive)
CCOC(=O)CN(c1sc(C)c(C)c1C(=O)OCC)S(=O)(=O)c1ccc(C)cc1	89.6% (inactive)
O=C(/C=C/c1ccc2ccccc2c1)Nc1ncc(Cc2ccccc2)s1	64% (inactive)
CS(=O)(=O)OCC(COS(C)(=O)=O)C(c1ccccc1)c1ccccc1	102% (inactive)
COc1ccc2c(c1)C(C)Cc1c(ncnc1-n1cnc3ccccc31)N2C (centres undefined)	27.3% (inactive)
CN1C(=O)N2CN3CCCN(C3)CN3C(=S)NC1C23 (centres undefined)	102% (inactive)
Cc1ccc(CN2CCC(C(=O)Nc3ccc(-c4cc5ccccc5[nH]4)cc3)CC2)o1	5.26% (active)
Cc1ccc(N2CCN(C(C)C(N)=O)CC2)cc1 (centres undefined)	109% (inactive)
COc1ccc(Oc2c(I)cc(CC(NC(C)=O)C(=O)O)cc2I)cc1 (centres undefined)	75.8% (inactive)
COc1ccc(-c2cc(-c3cc(OC)ccc3O)[nH]c(=O)c2C#N)cc1	59.5% (inactive)
O=C1Nc2ccccc2/C1=C\c1nc(C2CCN(S(=O)(=O)c3ccc(F)cc3)CC2)n2ccccc12	70.6% (inactive)

Structure (SMILES)	growth
CC(=O)c1cccc(N(C)S(=O)(=O)c2ccc(C)cc2)c1	111% (inactive)
COc1ccc2c(c1)c(-c1nc(-c3c[nH]c4ncccc34)cs1)cn2C	-5.16% (active)
CC/C=C\C/C=C/C=C1/C(=O)C=C[C@@H]1C/C=C\CCCC(=O)OC	19.8% (inactive)
Cc1ccc(O)c(N)c1	98.9% (inactive)
CC(C)NS(=O)(=O)/N=C1\NC(=O)NC1=C(Cl)Cl	60.6% (inactive)
Cc1cc(C=O)c(C)c2c1[nH]c1ccccc12	68.1% (inactive)
CS(=O)(CCCCN=C=S)=NC(=O)c1c(F)c(F)c(F)c(F)c1F (centres undefined)	72.6% (inactive)
O=C(/C=C\c1ccccc1)N1c2ccccc2CC1c1c[nH]c2ccccc12 (centres undefined)	80.6% (inactive)
Cc1nc(Nc2ccc(Cl)cc2)c2cnn(-c3ccccc3)c2n1	98.3% (inactive)
COc1ccc(-c2noc(N)c2-c2cc(OC)c3c(c2)OCO3)cc1	25.6% (inactive)
Nc1nc(N)c(N)c(Nc2ccc(CCO)cc2)n1	92.8% (inactive)
COc1cc2cc3c(nc2cc1OC)CCN3Cc1ccc(NC(=O)Nc2cc(C(F)(F)F)cc(C(F)(F)F)c2)cc1	52.9% (inactive)
O=C(Nc1ccccc1)OCC1OCOC(COC(=O)Nc2ccccc2)C1OC(=O)Nc1ccccc1 (centres undefined)	-1.51% (active)
O=C(CCCCCCN1CC(=O)N2[C@@H](c3cccc(Cl)c3)c3[nH]c4ccccc4c3C[C@H]2C1=O)NO	47.2% (inactive)
Cc1ccc(C2CC(c3nc(-c4ccc(Cl)cc4)oc3C)=NN2C(=O)c2ccncc2)cc1 (centres undefined)	97.8% (inactive)
CCCN(CCC)C(=O)[C@H](CC)[C@@H]1CC[C@@H](C)[C@@H]([C@H](C)[C@@H](O)[C@@H](C)C(=O)[C@H](CC)C2O[C@]3(C=C[C@@H](O)[C@]4(CC[C@@](C)([C@H]5CC[C@](O)(CC)[C@H](C)O5)O4)O3)[C@H](C)C[C@@H]2C)O1 (some centres undefined)	-24.6% (active)
CCn1cc2c(cc1=O)-c1nc3ccccc3c3ccnc(c13)C2=O	72.3% (inactive)
O=C(Nc1ccc(Cl)c(C(F)(F)F)c1)c1ccc(Nc2ccc(Cl)nn2)cc1	41.3% (inactive)
COc1cc([C@@H]2c3cc4c(cc3[C@H](OC3OC5COC(c6ccccc6)OC5C(O)C3O)[C@H]3COC(=O)[C@H]23)OCO4)cc(OC)c1OC (some centres undefined)	17.5% (inactive)
